# Laboratory results from the supplement of paper PMC8728848.
# Only a selection was taken, and the strongest signals are over-represented in it overall.
# Key:
# Experiment in all cases: glycan array binding signal (z-score within array); higher = stronger binding
# Settings in all cases: glycan notation: IUPAC condensed, linker removed
# Fuc(a1-2)Gal = biological target: Fuc(a1-2)Gal
# Procedure, shortened: (§1)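 The binding signal is a Z-score computed within each array and averaged over linkers. Arrays of the same protein sequence at different concentrations or buffers were also averaged together. Data originate from 3228 arrays in the Consortium for Functional Glycomics database, kept only where the protein sequence was available.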
# [1] = biological target: Fuc(a1-2)Gal(b1-3)GalNAc(a1-3)[Fuc(a1-2)]Gal(b1-4)GlcNAc
# Procedure, shortened: as §1
# [2] = biological target: Fuc(a1-2)Gal(b1-3)[Fuc(a1-4)]GlcNAc(b1-3)[Gal(b1-4)GlcNAc(b1-6)]Gal(b1-4)Glc
# Procedure, shortened: as §1
# [3] = biological target: Fuc(a1-2)Gal(b1-4)GlcNAc(b1-2)Man(a1-3)[Fuc(a1-2)Gal(b1-4)GlcNAc(b1-2)Man(a1-6)]Man(b1-4)GlcNAc(b1-4)[Fuc(a1-6)]GlcNAc
# Procedure, shortened: as §1
# [4] = biological target: Fuc(a1-2)Gal(b1-4)GlcNAc(b1-3)[Fuc(a1-3)[Gal(b1-4)]GlcNAc(b1-6)]Gal(b1-4)Glc
# Procedure, shortened: as §1
# [5] = biological target: Fuc(a1-2)Gal(b1-4)GlcNAc(b1-6)GalNAc
# Procedure, shortened: as §1
# [6] = biological target: Fuc(a1-2)Gal(b1-4)[Fuc(a1-3)]GlcNAc(b1-2)Man(a1-3)[Fuc(a1-2)Gal(b1-4)[Fuc(a1-3)]GlcNAc(b1-2)Man(a1-6)]Man(b1-4)GlcNAc(b1-4)[Fuc(a1-6)]GlcNAc
# Procedure, shortened: as §1
# [7] = biological target: Fuc(a1-2)[Gal(a1-3)]Gal(b1-3)GlcNAc(b1-2)Man(a1-3)[Fuc(a1-2)[Gal(a1-3)]Gal(b1-3)GlcNAc(b1-2)Man(a1-6)]Man(b1-4)GlcNAc(b1-4)GlcNAc
# Procedure, shortened: as §1
# [8] = biological target: Fuc(a1-2)[Gal(a1-3)]Gal(b1-3)GlcNAc(b1-6)GalNAc
# Procedure, shortened: as §1
# [9] = biological target: Fuc(a1-2)[Gal(a1-3)]Gal(b1-4)GlcNAc
# Procedure, shortened: as §1
# [10] = biological target: Fuc(a1-2)[GalNAc(a1-3)]Gal(b1-4)GlcNAc(b1-2)Man(a1-3)[Fuc(a1-2)[GalNAc(a1-3)]Gal(b1-4)GlcNAc(b1-2)Man(a1-6)]Man(b1-4)GlcNAc(b1-4)[Fuc(a1-6)]GlcNAc
# Procedure, shortened: as §1
# [11] = biological target: Fuc(a1-2)[GalNAc(a1-3)]Gal(b1-4)[Fuc(a1-3)]GlcNAc(b1-3)GalNAc
# Procedure, shortened: as §1
# [12] = biological target: Fuc(a1-3)[Gal(b1-4)]GlcNAc(b1-6)GalNAc
# Procedure, shortened: as §1
# [13] = biological target: Gal(a1-3)Gal(b1-4)GlcNAc(b1-2)Man
# Procedure, shortened: as §1
# [14] = biological target: Gal(b1-3)GalNAc(b1-4)Gal(b1-4)Glc
# Procedure, shortened: as §1
# [15] = biological target: Gal(b1-3)[Neu5Ac(b2-6)]GalNAc
# Procedure, shortened: as §1
# Gal(b1-4)GlcNAc(b1-2)Man = biological target: Gal(b1-4)GlcNAc(b1-2)Man
# Procedure, shortened: as §1
# [16] = biological target: Gal(b1-4)GlcNAc(b1-2)Man(a1-3)[Gal(b1-4)GlcNAc(b1-2)Man(a1-6)]Man(b1-4)GlcNAc(b1-4)[Fuc(a1-6)]GlcNAc
# Procedure, shortened: as §1
# [17] = biological target: Gal(b1-4)GlcNAc(b1-2)[Gal(b1-4)GlcNAc(b1-4)]Man(a1-3)[Gal(b1-4)GlcNAc(b1-2)[Gal(b1-4)GlcNAc(b1-6)]Man(a1-6)]Man(b1-4)GlcNAc(b1-4)GlcNAc
# Procedure, shortened: as §1
# [18] = biological target: Gal(b1-4)GlcNAc(b1-2)[Gal(b1-4)GlcNAc(b1-6)]Man(a1-6)[Gal(b1-4)GlcNAc(b1-2)Man(a1-3)]Man(b1-4)GlcNAc(b1-4)[Fuc(a1-6)]GlcNAc
# Procedure, shortened: as §1
# [19] = biological target: Gal(b1-4)GlcNAc(b1-3)Gal(b1-4)GlcNAc(b1-2)Man(a1-3)[Gal(b1-4)GlcNAc(b1-3)Gal(b1-4)GlcNAc(b1-2)Man(a1-6)]Man(b1-4)GlcNAc(b1-4)[Fuc(a1-6)]GlcNAc
# Procedure, shortened: as §1
# [20] = biological target: Gal(b1-4)GlcNAc(b1-3)Gal(b1-4)GlcNAc(b1-2)[Gal(b1-4)GlcNAc(b1-3)Gal(b1-4)GlcNAc(b1-6)]Man(a1-6)[Gal(b1-4)GlcNAc(b1-3)Gal(b1-4)GlcNAc(b1-2)Man(a1-3)]Man(b1-4)GlcNAc(b1-4)[Fuc(a1-6)]GlcNAc
# Procedure, shortened: as §1
# [21] = biological target: Gal(b1-4)GlcNAc(b1-3)Gal(b1-4)GlcNAc(b1-3)Gal(b1-4)GlcNAc(b1-2)[Gal(b1-4)GlcNAc(b1-3)Gal(b1-4)GlcNAc(b1-3)Gal(b1-4)GlcNAc(b1-6)]Man(a1-6)[Gal(b1-4)GlcNAc(b1-3)Gal(b1-4)GlcNAc(b1-3)Gal(b1-4)GlcNAc(b1-2)Man(a1-3)]Man(b1-4)GlcNAc(b1-4)[Fuc(a1-6)]GlcNAc
# Procedure, shortened: as §1
# [22] = biological target: Gal(b1-4)GlcNAc(b1-3)Gal(b1-4)GlcNAc(b1-3)Gal(b1-4)GlcNAc(b1-3)Gal(b1-4)GlcNAc(b1-2)Man(a1-3)[Gal(b1-4)GlcNAc(b1-3)Gal(b1-4)GlcNAc(b1-3)Gal(b1-4)GlcNAc(b1-3)Gal(b1-4)GlcNAc(b1-2)Man(a1-6)]Man(b1-4)GlcNAc(b1-4)GlcNAc
# Procedure, shortened: as §1
# [23] = biological target: Gal(b1-4)GlcNAc(b1-3)Gal(b1-4)GlcNAc(b1-3)Gal(b1-4)GlcNAc(b1-3)Gal(b1-4)GlcNAc(b1-2)[Gal(b1-4)GlcNAc(b1-3)Gal(b1-4)GlcNAc(b1-3)Gal(b1-4)GlcNAc(b1-3)Gal(b1-4)GlcNAc(b1-6)]Man(a1-6)[Gal(b1-4)GlcNAc(b1-3)Gal(b1-4)GlcNAc(b1-3)Gal(b1-4)GlcNAc(b1-3)Gal(b1-4)GlcNAc(b1-2)Man(a1-3)]Man(b1-4)GlcNAc(b1-4)[Fuc(a1-6)]GlcNAc
# Procedure, shortened: as §1
binder,measurement,setting,value
"ECL (Erythrina cristagalli), Q6YD91 (protein) VETISFSFSEFEPGNNDLTLQGAAIITQSGVLQLTKINQNGMPAWDSTGRTLYTKPVHIWDMTTGTVASFETRFSFSIEQPYTRPLPADGLVFFMGPTKSKPAQGYGYLGVFNNSKQDNSYQTLAVEFDTFSNPWDPPQVPHIGIDVNSIRSIKTQPFQLDNGQVANVVIKYDASSKILLAVLVYPSSGAIYTIAEIVDVKQVLPEWVDVGLSGATGAQRDAAETHDVYSWSFHASLPETND",glycan array binding signal (z-score),Fuc(a1-2)Gal,-0.188
same,glycan array binding signal (z-score),[1],-0.443
same,glycan array binding signal (z-score),[2],-0.094
same,glycan array binding signal (z-score),[3],-0.031
same,glycan array binding signal (z-score),[4],0.053
same,glycan array binding signal (z-score),[5],-0.165
same,glycan array binding signal (z-score),[6],-0.185
same,glycan array binding signal (z-score),[7],-0.173
same,glycan array binding signal (z-score),[8],-0.206
same,glycan array binding signal (z-score),[9],-0.306
same,glycan array binding signal (z-score),[10],-0.274
same,glycan array binding signal (z-score),[11],0.775
same,glycan array binding signal (z-score),[12],0.251
same,glycan array binding signal (z-score),[13],-0.116
same,glycan array binding signal (z-score),[14],-0.141
same,glycan array binding signal (z-score),[15],-0.546
same,glycan array binding signal (z-score),Gal(b1-4)GlcNAc(b1-2)Man,-0.311
same,glycan array binding signal (z-score),[16],0.114
same,glycan array binding signal (z-score),[17],4.03
same,glycan array binding signal (z-score),[18],5.09
same,glycan array binding signal (z-score),[19],4.13
same,glycan array binding signal (z-score),[20],6.18
same,glycan array binding signal (z-score),[21],5.28
same,glycan array binding signal (z-score),[22],3.58
same,glycan array binding signal (z-score),[23],5.63
